Reference: PubChem BioAssay AID1159580 (chemical genetic matrix, 2015)
About 2,000 (36%) of roughly 5,500 compounds were called active. Another 18% or so got no clear call; they are omitted. Rule as the data show it: active = normalized growth mostly below about 0.91 (no sharp cut-off); inconclusive = no clear call, values can overlap the other calls; inactive = mostly above about 0.92. Some of the results follow.

Assay: chemical genetic growth profiling, strain panel (AID 1159580);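 also: tested at 20 µM; growth read once vehicle control cultures reached saturation at 30 °C; 1 = growth at the plate median or of vehicle wells; lower values mean less growth of the strain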
Conditions: growth OD

Measured: normalized growth

CC(C)=CCc1c2c(c3occ(-c4ccc(O)c(O)c4)c(=O)c3c1O)C=CC(C)(C)O2
active: S. cerevisiae deletion strains, locus YKL009W, strain mrt4, hits give low values 0.867 | S. cerevisiae deletion strains, locus YKR001C, strain vps1, hits give low values 0.578 | S. cerevisiae deletion strains, locus YLR039C, strain RIC1, hits give low values 0.235 | S. cerevisiae deletion strains, locus YLR058C, strain SHM2, hits give low values 0.239 | S. cerevisiae deletion strains, locus YLR221C, strain rsa3, hits give low values 0.905 | S. cerevisiae deletion strains, locus YLR262C, strain YPT6, hits give low values 0.298 | S. cerevisiae deletion strains, locus YLR268W, strain sec22, hits give low values 0.495 | S. cerevisiae deletion strains, locus YLR330W, strain CHS5, hits give low values 0.36 | S. cerevisiae deletion strains, locus YLR342W, strain FKS1 (second series), hits give low values 0.195 | S. cerevisiae deletion strains, locus YLR371W, strain rom2, hits give low values 0.447 | S. cerevisiae deletion strains, locus YLR418C, strain cdc73, hits give low values 0.252 | S. cerevisiae deletion strains, locus YML016C, strain PPZ1, hits give low values 0.174 | S. cerevisiae deletion strains, locus YML032C, strain rad52, hits give low values 0.812 | S. cerevisiae deletion strains, locus YML124C, strain tub3, hits give low values 0.849 | S. cerevisiae deletion strains, locus YMR058W, strain fet3, hits give low values 0.755 | S. cerevisiae deletion strains, locus YMR223W, strain ubp8, hits give low values 0.72 | S. cerevisiae deletion strains, locus YMR307W, strain GAS1, hits give low values 0.396 | S. cerevisiae deletion strains, locus YNL067W, strain RPL9B, hits give low values 0.427 | S. cerevisiae deletion strains, locus YNL128W, strain TEP1, hits give low values 0.202 | S. cerevisiae deletion strains, locus YNL153C, strain GIM3, hits give low values 0.388 | S. cerevisiae deletion strains, locus YNL209W, strain ssb2, hits give low values 0.883 | S. cerevisiae deletion strains, locus YNL233W, strain BNI4, hits give low values 0.401 | S. cerevisiae deletion strains, locus YNL307C, strain MCK1, hits give low values 0.546 | S. cerevisiae deletion strains, locus YNL322C, strain KRE1, hits give low values 0.339 | S. cerevisiae deletion strains, locus YNR052C, strain pop2, hits give low values 0.682 | S. cerevisiae deletion strains, locus YOL006C, strain TOP1, hits give low values 0.142 | S. cerevisiae deletion strains, locus YOL147C, strain pex11, hits give low values 0.634 | S. cerevisiae deletion strains, locus YOR061W, strain CKA2, hits give low values 0.257 | S. cerevisiae deletion strains, locus YOR069W, strain VPS5, hits give low values 0.546 | S. cerevisiae deletion strains, locus YOR106W, strain vam3, hits give low values 0.856 | S. cerevisiae deletion strains, locus YOR136W, strain idh2, hits give low values 0.837 | S. cerevisiae deletion strains, locus YOR144C, strain elg1, hits give low values 0.723 | S. cerevisiae deletion strains, locus YOR184W, strain ser1, hits give low values 0.548 | S. cerevisiae deletion strains, locus YOR316C, strain cot1, hits give low values 0.848 | S. cerevisiae deletion strains, locus YPL051W, strain arl3, hits give low values 0.913 | S. cerevisiae deletion strains, locus YPL055C, strain LGE1, hits give low values 0.203 | S. cerevisiae deletion strains, locus YPR163C, strain tif3, hits give low values 0.735 | S. cerevisiae deletion strains, locus YPR167C, strain met16, hits give low values 0.739 | S. cerevisiae deletion strains, strain wtn01, hits give low values 0.533 | S. cerevisiae strains, strain wild type, hits give low values 0.173
inactive: S. cerevisiae deletion strains, locus YKL068W, hits give low values 1 | S. cerevisiae deletion strains, locus YKL085W, strain MDH1 (second series), hits give low values 0.947 | S. cerevisiae deletion strains, locus YKL085W, strain MDH1, hits give low values 0.947 | S. cerevisiae deletion strains, locus YKL160W, strain elf1, hits give low values 0.957 | S. cerevisiae deletion strains, locus YKR026C, strain gcn3, hits give low values 0.994 | S. cerevisiae deletion strains, locus YKR091W, strain srl3, hits give low values 0.997 | S. cerevisiae deletion strains, locus YLL001W, strain dnm1, hits give low values 0.959 | S. cerevisiae deletion strains, locus YLL026W, hits give low values 0.985 | S. cerevisiae deletion strains, locus YLL041C, strain sdh2, hits give low values 0.993 | S. cerevisiae deletion strains, locus YLR027C, strain aat2, hits give low values 0.935 | S. cerevisiae deletion strains, locus YLR102C, strain apc9, hits give low values 0.957 | S. cerevisiae deletion strains, locus YLR113W, strain HOG1, hits give low values 0.868 | S. cerevisiae deletion strains, locus YLR258W, strain gsy2, hits give low values 0.935 | S. cerevisiae deletion strains, locus YLR262C, strain YPT6 (second series), hits give low values 0.995 | S. cerevisiae deletion strains, locus YLR320W, strain mms22, hits give low values 0.931 | S. cerevisiae deletion strains, locus YLR342W, strain FKS1, hits give low values 0.959 | S. cerevisiae deletion strains, locus YLR357W, strain rsc2, hits give low values 0.873 | S. cerevisiae deletion strains, locus YLR370C, strain arc18, hits give low values 0.947 | S. cerevisiae deletion strains, locus YLR384C, strain iki3, hits give low values 0.98 | S. cerevisiae deletion strains, locus YML120C, strain ndi1, hits give low values 0.956 | S. cerevisiae deletion strains, locus YMR078C, strain ctf18, hits give low values 0.929 | S. cerevisiae deletion strains, locus YMR125W, strain sto1, hits give low values 1.01 | S. cerevisiae deletion strains, locus YMR129W, hits give low values 0.981 | S. cerevisiae deletion strains, locus YMR205C, strain PFK2, hits give low values 0.957 | S. cerevisiae deletion strains, locus YMR231W, strain pep5, hits give low values 0.984 | S. cerevisiae deletion strains, locus YNL071W, strain lat1, hits give low values 0.942 | S. cerevisiae deletion strains, locus YNL183C, strain NPR1, hits give low values 0.885 | S. cerevisiae deletion strains, locus YNL248C, strain rpa49, hits give low values 1 | S. cerevisiae deletion strains, locus YNL250W, strain rad50, hits give low values 0.966 | S. cerevisiae deletion strains, locus YNL271C, strain bni1, hits give low values 0.943 | S. cerevisiae deletion strains, locus YNL298W, strain CLA4, hits give low values 0.922 | S. cerevisiae deletion strains, locus YNL322C, strain KRE1 (second series), hits give low values 0.969 | S. cerevisiae deletion strains, locus YNR049C, strain mso1, hits give low values 0.985 | S. cerevisiae deletion strains, locus YOL012C, strain htz1 0.238 | S. cerevisiae deletion strains, locus YOR001W, strain rrp6, hits give low values 0.952 | S. cerevisiae deletion strains, locus YOR070C, strain gyp1, hits give low values 0.951 | S. cerevisiae deletion strains, locus YOR080W, strain dia2, hits give low values 0.961 | S. cerevisiae deletion strains, locus YOR083W, strain WHI5, hits give low values 0.937 | S. cerevisiae deletion strains, locus YOR231W, strain MKK1, hits give low values 0.917 | S. cerevisiae deletion strains, locus YOR265W, strain rbl2, hits give low values 0.977 | S. cerevisiae deletion strains, locus YOR270C, strain vph1, hits give low values 0.925 | S. cerevisiae deletion strains, locus YOR290C, strain snf2, hits give low values 0.93 | S. cerevisiae deletion strains, locus YPL078C, strain atp4, hits give low values 0.957 | S. cerevisiae deletion strains, locus YPL106C, strain sse1, hits give low values 0.919 | S. cerevisiae deletion strains, locus YPL240C, strain hsp82, hits give low values 0.984 | S. cerevisiae deletion strains, locus YPL256C, strain CLN2, hits give low values 0.921 | S. cerevisiae deletion strains, locus YPR119W, strain clb2, hits give low values 0.965 | S. cerevisiae deletion strains, locus YPR141C, strain kar3, hits give low values 0.985
